# Laboratory results as given in ChEMBL document CHEMBL3988442, “University of Dundee, Small-Polar-MMV Screening Library” (2021).
# Out of some 48,000 compounds screened, about 13,000 (27%) showed an effect of 50% or more. This is one part of the list.
# System: Wolbachia pipientis
# Test: Anti-Wolbachia Cell-Based Screen
# Type: functional
# Set-up: scale not given: in the data most compounds retested in dose-response had high values
# Conditions: 5 µM
row,Structure (SMILES),Percent Effect [%]
1,N#Cc1ccc(OC[C@]23COC[C@H]2CN(c2ncccn2)C3)nc1,98.67
2,O=C(O)c1cc2c(nc1O)CC(c1cccs1)CC2=O (configuration not stated),17.51
3,Cc1nc(C2CCN(S(=O)(=O)c3ccc(Cl)cc3)CC2)n[nH]1,2.775
4,CSc1ncccc1C(=O)N1CCC(c2nc3c(C)cccc3[nH]2)CC1,-2.536
5,O=C(c1cc(-c2ccccc2)nc2onc(C3CC3)c12)N1CC[C@H](O)C1,-0.1163
6,Cc1nc(-c2nnc(SCC(=O)O)n2C(C)c2ccccc2)co1 (configuration not stated),-6.545
7,COCCC(=O)NCC1Cn2nnc(-c3cccc(F)c3)c2CO1 (configuration not stated),-4.513
8,O=C(NC1CCCC1)O[C@H]1COCCN(c2nc3ccccc3o2)C1,-4.12
9,CNC(=O)c1ccc(NC(=O)NC(C)c2cc(C)oc2C)c(C)c1 (configuration not stated),-1.593
10,Cc1nc(CN2CCN(C)C(=O)C23CCN(CC2CCCC2)CC3)cs1,121.4
11,Cc1ccc(N2C[C@H]3OCC[C@H]3[C@H](C(=O)NCC3CC3)C2)nn1.O=C(O)C(F)(F)F,0.1783
12,Cn1cnnc1C1CCCN(C(=O)c2ccc3c(c2)OCCCO3)C1 (configuration not stated),0.4143
13,CN(c1cccnn1)C1CCN(C(=O)c2ccc3c(c2)COC3)CC1,-3.847
14,COCCCN1CC2(CCN(Cc3ncc[nH]3)CC2)CC1=O,10.5
15,CC(C)Cc1cc(NC(=O)c2cccnc2)n(C)n1,95.88
16,CCn1ncnc1CN1CCc2[nH]cnc2C1CCc1ccccc1 (configuration not stated),5.135
17,CC(C)c1nnc2n1CCN(CC(=O)Nc1nncs1)C2,3.103
18,CCN(Cc1nc2c(cnn2C)c(=O)[nH]1)Cc1cccs1,17.21
19,NC(=O)COc1cccc(C(=O)N2CCCC(n3cccn3)C2)c1 (configuration not stated),-6.954
20,O=C(c1cc[nH]n1)N(Cc1ccc(F)cc1)CC1CC1,-5.824
21,COc1cccc(C(=O)N2C[C@@H](C(=O)O)[C@H](c3ccccc3C)C2)c1,-3.21
22,CC(C(=O)N1CCC(c2[nH]ncc2-c2ccccc2)CC1)n1cncn1 (configuration not stated),96.41
23,Cc1nn(C)c(C)c1CNCc1ccnc(N2CCOCC2)c1,7.637

row,Structure (SMILES),Percent Effect [%]
1,Cc1ccc(CCNc2ncc(C)c(-c3ccnn3C)n2)s1,-9.646
2,Cc1nonc1C1CCCN1C(=O)c1cc2n(n1)CCCN(C(C)C)C2 (configuration not stated),4.032
3,CCCN(CCC)C(=O)CN1CCCC1C(=O)N(C)C (configuration not stated),15.58
4,CCOCC(=O)N1CCOCC2(CCN(c3ncccn3)C2)C1.O=C(O)C(F)(F)F (configuration not stated),115.1
5,Nc1cc2c(nn1)CCN(C(=O)c1csc(-c3ccco3)n1)C2,-0.9791
6,OC1(CNCCc2nc3c(s2)CCCC3)CCNC1 (configuration not stated),87.02
7,CCn1c(C)nnc1CN(C)C1CCN(CCCSC)C1 (configuration not stated),119.6
8,CCCc1nnc2sc(-c3cc(C(C)C)n[nH]3)nn12,120.9
9,NC(=O)NC(=O)CCN1CCCN(c2nccs2)CC1,-3.66
10,Cc1ccc2c(c1)C1(CCN(C(N)=O)CC1)CN2C(=O)N(C)C,10.3
11,CCO[C@H]1CC[C@H]2[C@H]1OCCN2CCOCc1ccccc1.O=C(O)C(F)(F)F,-37.65
12,CCSC1(CNc2ncc(Br)cn2)CCOCC1,-0.7161
13,CCN(CC)CC(=O)N(C)C(c1cccc(F)c1)c1ccccn1 (configuration not stated),97.45
14,Cc1nc(CNC(=O)C(C)(C)c2ccc(F)cc2)no1,7.656
15,CC(=O)NCc1ccc(C(=O)N2CCCC2c2cnn(C)c2)cc1 (configuration not stated),89.24
16,Cc1ccc(C(=O)NCC(O)CN2CCCC2=O)cc1Cl (configuration not stated),2.235
17,O=C1CC(NS(=O)(=O)c2ccc(Br)cc2)CN1 (configuration not stated),151.1
18,COc1cc(CNc2nncs2)cc(OC)c1OC,-2.056
19,CCn1ncc2c1C(COC)N(C(=O)c1ccc3c(c1)OCO3)CC2.O=C(O)C(F)(F)F (configuration not stated),10.43
20,CC(C)Cc1noc(CNc2cccc(-c3nnnn3C)c2)n1,3.895
21,O=C(NCCNc1cnccn1)N1CC=C(c2ccccc2)CC1,-24.03
22,Cc1cc(=O)n(C)cc1NC(=O)NCc1cccc(F)c1,28.52
23,Cc1ncsc1CN1CC[C@H]2OCC[C@@]2(C(=O)NCC2CC2)C1,4.364

row,Structure (SMILES),Percent Effect [%]
1,O=C(NCCC1CN(Cc2c[nH]cn2)CCO1)c1ccccc1O (configuration not stated),-1.985
2,Cc1ccc(C(=O)NCc2ccccc2S(=O)(=O)N(C)CCO)cc1F,-6.958
3,CC(C)C(C(N)=O)c1cccc(Cl)c1 (configuration not stated),-0.9613
4,O=C1CCCN1CCCN1CCCCC1Cn1cncn1 (configuration not stated),3.397
5,COCC(C)N1CCc2onc(-c3ccc(F)c(F)c3)c2C1 (configuration not stated),-3.283
6,Cc1c2ncn(CC(=O)N(C)C)c(=O)c2nn1C,-2.054
7,Cc1cc(NC(=O)CN2CCCC2c2noc(C(C)C)n2)n(C)n1 (configuration not stated),-5.63
8,CCc1noc(C)c1C(=O)Nc1cnn(CC(=O)NC2CCCC2)c1,1.161
9,CCCn1ncc(C(=O)N(C)Cc2n[nH]c3c2CCC3)c1C,-0.7404
10,O=C(c1ccc[nH]1)N1CC2(CCN(c3nccs3)C2)C1,-14.28
11,CC1CCCN(c2ccccc2OCC(=O)NC2CCOCC2)C1 (configuration not stated),10.97
12,O=C(O)C(F)(F)F.O=C(c1ccc(F)cc1)N1C[C@@H]2COC[C@]2(COc2cccnc2)C1,125.5
13,CCn1c(C)nnc1CN(C)C1CCN(CCS(=O)(=O)CC)C1 (configuration not stated),144.9
14,CS(=O)(=O)CCCN1CCN(C(C#N)c2ccccc2)CC1 (configuration not stated),95.09
15,CCC(CNC(=O)c1c(C)nn(C)c1OC)Oc1ccccc1 (configuration not stated),-1.987
16,Cc1ccccc1CN(C)C(=O)c1ccoc1,-7.893
17,OCCOc1ccc(NCc2cccc3cn[nH]c23)cn1,11.64
18,Cc1ccc(CN2C[C@@H]3C[C@H](C(=O)NCC4CC4)N(C)[C@@H]3C2)o1.O=C(O)C(F)(F)F.O=C(O)C(F)(F)F,102.8
19,Cn1c(C(F)(F)F)nn(CCNC(=O)NCc2ccccc2)c1=O,-13.86
20,CN1CCCN(c2ncnc(N3CCOCC3)c2N)CC1,103.9
21,Cn1ccnc1C(=O)N1CCC2(CCN2Cc2ccc(F)cc2)C1.O=C(O)C(F)(F)F (configuration not stated),107.3
